# In PubChem BioAssay (NCATS):
# Results filed as inconclusive are left out. Unmarked numbers belong to inactive results. Calls of active or inactive are those of the source. Calls come from the whole dose curve; as a rule, active = well fitted curve in the direction sought with a large enough effect; inconclusive = small, poorly fitted or top-dose-only effect, or another doubt; inactive = no such curve, though single readings can be large; an effect the other way counts as inactive or inconclusive.
# Experiments:
# [1] = Quantitative High-Throughput drug screen in 47 multiple myeloma cell lines against the NCATS MIPE library collection: KMS12BM_JCRB cell viability assay (AID 1918971); note: nearly all actives have a fitted effect of over 35% in size; note: potency is the fitted concentration of half-maximal effect
# Summary of the method: (§1)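 Inhibition of cell viability is measured here. Each line was plated at 500 cells per well, treated with MIPE 4.0 drugs, kept 48 hours at 37C, then assayed for ATP content by CellTiter-Glo luminescence.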
# [2] = Quantitative High-Throughput drug screen in 47 multiple myeloma cell lines against the NCATS MIPE library collection: KMS12PE_JCRB cell viability assay (AID 1918972); note: nearly all actives have a fitted effect of over 30% in size; note: potency is the fitted concentration of half-maximal effect
# Summary of the method: as §1
# [3] = Quantitative High-Throughput drug screen in 47 multiple myeloma cell lines against the NCATS MIPE library collection: KMS26_JCRB cell viability assay (AID 1918975); note: nearly all actives have a fitted effect of over 45% in size; note: potency is the fitted concentration of half-maximal effect
# Summary of the method: as §1
# [4] = Quantitative High-Throughput drug screen in 47 multiple myeloma cell lines against the NCATS MIPE library collection: MMM1_PLB cell viability assay (AID 1918976); note: potency is the fitted concentration of half-maximal effect; nearly all actives have a fitted effect of over 35% in size
# Summary of the method: (§2)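 ATP-based luminescence (CellTiter-Glo, 5 min RT incubation) quantified surviving cells following two days' treatment with MIPE 4.0 agents at 37 °C, 5% CO2.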
# [5] = Quantitative High-Throughput drug screen in 47 multiple myeloma cell lines against the NCATS MIPE library collection: NCIH929_DSMZ cell viability assay (AID 1918978); note: nearly all actives have a fitted effect of over 35% in size; note: potency is the fitted concentration of half-maximal effect
# Summary of the method: as §2
# [6] = Quantitative High-Throughput drug screen in 47 multiple myeloma cell lines against the NCATS MIPE library collection: MM1S_ATCC cell viability assay (AID 1918980); note: potency is the fitted concentration of half-maximal effect; nearly all actives have a fitted effect of over 45% in size
# Summary of the method: as §2
# [7] = Quantitative High-Throughput drug screen in 47 multiple myeloma cell lines against the NCATS MIPE library collection: MM1R_ATCC cell viability assay (AID 1918981); note: potency is the fitted concentration of half-maximal effect; nearly all actives have a fitted effect of over 35% in size
# Summary of the method: as §2
# [8] = Quantitative High-Throughput drug screen in 47 multiple myeloma cell lines against the NCATS MIPE library collection: KMS28PE_JCRB cell viability assay (AID 1918983); note: nearly all actives have a fitted effect of over 35% in size; note: potency is the fitted concentration of half-maximal effect
# Summary of the method: as §2
# [9] = Quantitative High-Throughput drug screen in 47 multiple myeloma cell lines against the NCATS MIPE library collection: KMS34_JCRB cell viability assay (AID 1918985); note: nearly all actives have a fitted effect of over 40% in size; note: potency is the fitted concentration of half-maximal effect
# Summary of the method: as §2
# [10] = Quantitative High-Throughput drug screen in 47 multiple myeloma cell lines against the NCATS MIPE library collection: OCIMY5_PLB cell viability assay (AID 1918988); note: nearly all actives have a fitted effect of over 65% in size; note: potency is the fitted concentration of half-maximal effect
# Summary of the method: as §2
# [11] = Quantitative High-Throughput drug screen in 47 multiple myeloma cell lines against the NCATS MIPE library collection: OPM1_PLB cell viability assay (AID 1918989); note: nearly all actives have a fitted effect of over 40% in size; note: potency is the fitted concentration of half-maximal effect
# Summary of the method: as §2
# [12] = Quantitative High-Throughput drug screen in 47 multiple myeloma cell lines against the NCATS MIPE library collection: U266_ATCC cell viability assay (AID 1919864); note: nearly all actives have a fitted effect of over 35% in size; note: potency is the fitted concentration of half-maximal effect
# Summary of the method: as §2
# [13] = Quantitative High-Throughput drug screen in 47 multiple myeloma cell lines against the NCATS MIPE library collection: L363_DSMZ cell viability assay (AID 1918984); details: L363 myeloma viability, CellTiter-Glo ATP luminescence, 48 h; viability (% of control): at 45.8 µM (top of the series); note: potency is the fitted concentration of half-maximal effect; nearly all actives have a fitted effect of over 40% in size
# Summary of the method: as §2
# [14] = Quantitative High-Throughput drug screen in 47 multiple myeloma cell lines against the NCATS MIPE library collection: OCIMY7_PLB cell viability assay (AID 1918987); details: OCI-MY7 myeloma viability, CellTiter-Glo ATP, 48 h; viability (% of DMSO): at 45.8 µM (top of the series); note: potency is the fitted concentration of half-maximal effect; nearly all actives have a fitted effect of over 65% in size
# Summary of the method: as §2
# [15] = Quantitative High-Throughput drug screen in 47 multiple myeloma cell lines against the NCATS MIPE library collection: SKMM1_PLB cell viability assay (AID 1919863); details: SKMM1 myeloma viability, CellTiter-Glo ATP, 48 h; viability: active compounds read low
# Summary of the method: as §2
# [16] = Quantitative High-Throughput drug screen in 47 multiple myeloma cell lines against the NCATS MIPE library collection: LP1_DSMZ cell viability assay (AID 1918982); note: nearly all actives have a fitted effect of over 35% in size; note: potency is the fitted concentration of half-maximal effect
# Summary of the method: as §2
# [17] = Quantitative High-Throughput drug screen in 47 multiple myeloma cell lines against the NCATS MIPE library collection: MOLP8_DSMZ cell viability assay (AID 1918977); note: nearly all actives have a fitted effect of over 45% in size
# Summary of the method: as §2
# [18] = Quantitative High-Throughput drug screen in 47 multiple myeloma cell lines against the NCATS MIPE library collection: OCIMY1_PLB cell viability assay (AID 1918979); note: nearly all actives have a fitted effect of over 35% in size
# Summary of the method: as §2
Compound,Potency [1],Potency [2],Potency [3],Potency [4],Potency [5],Potency [6],Potency [7],Potency [8],Potency [9],Potency [10],Potency [11],Potency [12],Potency [13],Potency [14],Potency [15],Potency [16],Potency [17],Potency [18]
COC1CCC(C(=O)c2ccc3nc4c(cc3c2)CCCO4)CC1 (stereo not given),20.9 µM (active),14.8 µM (active),23.5 µM (active),2.64 µM (active),23.5 µM (active),20.9 µM (active),18.7 µM (active),23.5 µM (active),29.6 µM (active),26.4 µM (active),14.8 µM (active),18.7 µM (active),,,,,,
CC[C@H](CC#N)OC(=O)N[C@@H](C)c1cccc(NC(=O)Nc2ccc(-c3cnco3)c(OC)c2)c1,1.48 µM (active),14.8 µM (active),20.9 µM (active),20.9 µM (active),,1.18 µM (active),,1.18 µM (active),,3.72 µM (active),13.2 µM (active),1.48 µM (active),18.7 µM (active),3.72 µM (active),1.18 µM (active),,,
CC(C)CNc1ccnc(NCc2csc(-c3ccccc3)n2)n1,16.6 µM (active),4.69 µM (active),16.6 µM (active),5.9 µM (active),20.9 µM (active),20.9 µM (active),18.7 µM (active),,,14.8 µM (active),,20.9 µM (active),1.87 µM (active),16.6 µM (active),,11.8 µM (active),,
O=c1[nH]c(=O)n([C@H]2C[C@@H](O)[C@@H](CO)O2)cc1I,inactive,1.48 µM (active),inactive,,inactive,,6.62 µM (active),inactive,2.09 µM (active),inactive,inactive,,,,,inactive,inactive,inactive
Cc1cc(OCCCS(C)(=O)=O)cc(C)c1-c1cccc(COc2ccc3c(c2)OC[C@H]3CC(=O)O)c1,13.2 µM (active),5.26 µM (active),inactive,14.8 µM (active),20.9 µM (active),,6.62 µM (active),20.9 µM (active),inactive,,18.7 µM (active),inactive,,18.7 µM (active),,16.6 µM (active),,inactive
O=C(O)CCNc1cc(N2CCc3ccccc3CC2)nc(-c2ccccn2)n1,0.0372 µM (active),inactive,inactive,,inactive,,16.6 µM (active),,,23.5 µM (active),5.26 µM (active),,,,,inactive,,inactive
